Test results from PubChem BioAssay (NCATS).
Inconclusive results are not listed. Calls of active or inactive are those of the source. The call rests on the fitted dose curve; in most records, active means well fitted curve in the direction sought with a large enough effect; inconclusive means small, poorly fitted or top-dose-only effect, or another doubt; inactive means no such curve, though single readings can be large; an effect the other way counts as inactive or inconclusive.

target: Calcium and integrin-binding protein 1 (Homo sapiens) (UniProt Q99828); test: Primary qHTS for Identification of Calcium Integrin Binding Protein 1 (CIB1) Competitor (AID 1508620); conditions: CIB1-GST / FITC-alphaIIb peptide fluorescence polarization; series mostly up to 57.7 µM; activity change, negative = inhibition: at the top concentration;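 further: GST tagged CIB1 binding a fluorescein labelled alphaIIb integrin peptide tracer; top concentration of the series differs between compounds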
Sequence (Q99828 whole entry, looked up): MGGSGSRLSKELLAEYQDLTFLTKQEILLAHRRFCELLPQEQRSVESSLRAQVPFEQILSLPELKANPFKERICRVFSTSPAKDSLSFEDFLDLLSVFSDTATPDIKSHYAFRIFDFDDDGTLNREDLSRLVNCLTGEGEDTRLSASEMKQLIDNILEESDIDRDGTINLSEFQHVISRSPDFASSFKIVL
Method in brief: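 CIB1-GST (1 uM final) and compound incubated 15 min at room temperature before adding FITC-alphaIIb peptide tracer (100 nM final). Competition for binding read by fluorescence polarization (ex 480, em 540) after another 15 min at room temperature.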
On the % scale 0 is the no-effect control and ±100 the full control effect.

SMILES	activity change, negative = inhibition	Potency
CCCCCCCCc1ccc(CCC(N)(CO)CO)cc1	-2.51% (inactive)	–
NC(=O)N1CCC(CC(=O)N2CCC([C@H]3c4ncc(Br)cc4CCc4cc(Cl)cc(Br)c43)CC2)CC1	-1.76% (inactive)	–
CC(C)(C)c1nc2c3cc[nH]c(=O)c3c3cc(F)ccc3c2[nH]1	1.71% (inactive)	–
CC(O)(C#Cc1ccc2c(c1)N(c1nc(N)ncc1Cl)CC2)c1nccs1 (stereo unspecified)	-1.07% [at 114 µM] (inactive)	–
C[C@H](NCc1ccc2c(c1)nc(NC(=O)c1ccc(-c3cn[nH]c3)s1)n2CCc1ccccc1)C(C)(C)C	-5.96% (inactive)	–
N#Cc1c(NC(=O)c2cccc3ccccc23)sc2c1CCCC2	0.386% (inactive)	–
C#C[C@]1(O)CC[C@@H]2[C@@H]3CCC4=CC(=O)CC[C@@H]4[C@H]3CC[C@@]21CC	6.78% (inactive)	–
COc1cc(N2CCC(C(N)=O)CC2)ccc1Nc1nc(N)c(Cl)c(Nc2ccccc2S(=O)(=O)C(C)C)n1	-6.86% (inactive)	–
COc1cc(C=CC(=O)CC(=O)C=Cc2ccc(O)c(OC)c2)ccc1O	35.7% [at 114 µM] (inactive)	–
COc1cc2c(cc1O)CCC1C2CC[C@@]2(C)C1CC[C@@H]2O (stereo partly specified)	-4.4% (inactive)	–
O=C1NC(=O)C(=Cc2ccc3nccc(-c4ccncc4)c3c2)S1	-6.25% (inactive)	–
CCC(C(=O)O)C1CCC(C)C(C(C)C(O)C(C)C(=O)C(CC)C2OC3(C=CC(O)[C@@]4(CC[C@](C)(C5CC[C@@](O)(CC)C(C)O5)O4)O3)C(C)CC2C)O1 (stereo partly specified)	-3.54% (inactive)	–
CC(C)N(CC[C@H](c1ccccc1)c1cc(CO)ccc1O)C(C)C	-0.618% (inactive)	–
CN[C@@H]1C[C@H]2O[C@@](C)([C@H]1OC)n1c3ccccc3c3c4c(c5c6ccccc6n2c5c31)C(=O)N[C@H]4O	-12.4% (inactive)	–
FC(F)c1nc2ccccc2n1-c1nc(N2CCOCC2)nc(N2CCOCC2)n1	–	inactive
C=C1C(=O)O[C@H]2[C@@H]1CCC(C)=CCC[C@@]1(C)O[C@@H]21	-6.79% (inactive)	–
Cn1cc(C=CC(=O)c2cccc(F)c2)cc1C=CC(=O)NO	88.1% (inactive)	–
Nc1nc(=O)n([C@H]2CSC(CO)O2)cc1F (stereo partly specified)	-0.686% (inactive)	–
C[C@H](NCc1ccc(OCc2cccc(F)c2)cc1)C(N)=O	3.17% (inactive)	–

SMILES	activity change, negative = inhibition	Potency
CC(C)(N)c1ccc(-c2nc3ccccc3nc2-c2ccccc2)cc1	–	inactive
CC(C)n1cnc2c(NCCc3ccc(O)cc3)nc(-c3csc4ccccc34)nc21	–	inactive
CC(C)(C)[C@H](NC(=O)c1ccc(N)c(Cl)c1)C(=O)N1CCC[C@@H]1C(=O)N[C@H](C#N)CC(=O)O	-8.66% [at 6.45 µM] (inactive)	–
CC[C@]12C=CCN3CC[C@@]4(c5cc([C@@]6(C(=O)OC)C[C@H]7C[C@@H](C(C)(F)F)CN(Cc8c6[nH]c6ccccc86)C7)c(OC)cc5N(C)[C@H]4[C@@](O)(C(=O)OC)[C@H]1OC(C)=O)[C@@H]32	-2.12% (inactive)	–
C=CC1=C(C(=O)O)N2C(=O)[C@@H](NC(=O)C(=NO)c3csc(N)n3)[C@H]2SC1	-5.59% (inactive)	–
Nc1ncn([C@@H]2O[C@H](CO)[C@@H](O)[C@@H]2O)c(=O)n1	1.75% (inactive)	–
c1cc(CN2CCCNCCNCCCNCC2)ccc1CN1CCCNCCNCCCNCC1	-2.93% (inactive)	–
COc1cc(OC)cc(-c2ccc3ncc4ccc(=O)n(-c5ccc(N6CCNCC6)c(C(F)(F)F)c5)c4c3c2)c1	-0.972% (inactive)	–
COc1cc([C@@H]2c3cc4c(cc3[C@@H](O[C@@H]3O[C@@H]5CO[C@@H](c6cccs6)O[C@@H]5[C@H](O)[C@@H]3O)[C@H]3COC(=O)[C@H]23)OCO4)cc(OC)c1O	0.77% (inactive)	–
COC(=O)C=CC(=O)OC	0.244% (inactive)	–
CCC(C=C[C@@H]1OC(=O)C=C[C@H]1C)=C[C@H](C)CC=CC(C)=C[C@@H](C)C(=O)[C@@H](C)[C@H](O)[C@@H](C)CC(C)=CC(=O)O	3.68% [at 2.24 µM] (inactive)	–
COc1cc([C@@H]2c3cc4c(cc3[C@H](O)[C@H]3COC(=O)[C@@H]23)OCO4)cc(OC)c1OC	0.0907% (inactive)	–
O=C(O)[C@H](CC(=O)N1C[C@@H]2CCCC[C@H]2C1)Cc1ccccc1	5.48% (inactive)	–
CON=C(C(=O)N[C@@H]1C(=O)N2C(C(=O)O)=C(CSC(=O)c3ccco3)CS[C@H]12)c1csc(N)n1	-6.84% (inactive)	–
Cn1cc(-c2cnn3c(N)c(Br)c([C@H]4CCCNC4)nc23)cn1	-1.29% (inactive)	–
C[C@H]1C[C@H]2[C@@H]3CCC4=CC(=O)C=C[C@]4(C)[C@@H]3C(=O)C[C@]2(C)[C@@]1(O)C(=O)CO	-0.135% (inactive)	–
CCC[C@H]1C[C@H](C(=O)N[C@@H]([C@@H]2O[C@@H](SC)[C@@H](O)[C@@H](O)[C@@H]2O)[C@H](C)Cl)N(C)C1	-4.82% [at 114 µM] (inactive)	–
OCC(O)C(O)C(O)CO (stereo unspecified)	2.45% (inactive)	–
O=C(O)C(=O)Nc1cccc(C2=NN=N[N]2)c1	-0.323% (inactive)	–

tested on: not listed separately; test: Primary qHTS for small molecule stabilizers of the endoplasmic reticulum resident proteome: Secreted ER Calcium Modulated Protein (SERCaMP) assay (AID 1508630); conditions: SH-SY5Y GLuc-SERCaMP (Gaussia luciferase released on ER calcium loss) secretion, thapsigargin, luminescence; series mostly up to 38.4 µM; activity change, negative = inhibition: at the top concentration
Method in brief: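 GLuc-SERCaMP-expressing SH-SY5Y cells, pretreated 16 h with compound, are challenged with thapsigargin to empty ER calcium stores; after 4 h, coelenterazine is added directly to the medium and luminescence is imaged.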

SMILES	activity change, negative = inhibition
CCCCCCCCc1ccc(CCC(N)(CO)CO)cc1	288% (inactive)
NC(=O)N1CCC(CC(=O)N2CCC([C@H]3c4ncc(Br)cc4CCc4cc(Cl)cc(Br)c43)CC2)CC1	0% (inactive)
CC(C)(C)c1nc2c3cc[nH]c(=O)c3c3cc(F)ccc3c2[nH]1	5.51% (inactive)
CC(O)(C#Cc1ccc2c(c1)N(c1nc(N)ncc1Cl)CC2)c1nccs1 (stereo unspecified)	2.76% (inactive)
C[C@H](NCc1ccc2c(c1)nc(NC(=O)c1ccc(-c3cn[nH]c3)s1)n2CCc1ccccc1)C(C)(C)C	0% (inactive)
N#Cc1c(NC(=O)c2cccc3ccccc23)sc2c1CCCC2	79.8% (inactive)
C#C[C@]1(O)CC[C@@H]2[C@@H]3CCC4=CC(=O)CC[C@@H]4[C@H]3CC[C@@]21CC	96.6% (inactive)
COc1cc(N2CCC(C(N)=O)CC2)ccc1Nc1nc(N)c(Cl)c(Nc2ccccc2S(=O)(=O)C(C)C)n1	173% (inactive)
COc1cc(C=CC(=O)CC(=O)C=Cc2ccc(O)c(OC)c2)ccc1O	-29.3% [at 76.3 µM] (inactive)
COc1cc2c(cc1O)CCC1C2CC[C@@]2(C)C1CC[C@@H]2O (stereo partly specified)	243% (inactive)
O=C1NC(=O)C(=Cc2ccc3nccc(-c4ccncc4)c3c2)S1	310% (inactive)
CCC(C(=O)O)C1CCC(C)C(C(C)C(O)C(C)C(=O)C(CC)C2OC3(C=CC(O)[C@@]4(CC[C@](C)(C5CC[C@@](O)(CC)C(C)O5)O4)O3)C(C)CC2C)O1 (stereo partly specified)	262% (inactive)
CC(C)N(CC[C@H](c1ccccc1)c1cc(CO)ccc1O)C(C)C	5.13% (inactive)
CN[C@@H]1C[C@H]2O[C@@](C)([C@H]1OC)n1c3ccccc3c3c4c(c5c6ccccc6n2c5c31)C(=O)N[C@H]4O	262% (inactive)
FC(F)c1nc2ccccc2n1-c1nc(N2CCOCC2)nc(N2CCOCC2)n1	-15.7% (inactive)
C=C1C(=O)O[C@H]2[C@@H]1CCC(C)=CCC[C@@]1(C)O[C@@H]21	376% (inactive)
Cn1cc(C=CC(=O)c2cccc(F)c2)cc1C=CC(=O)NO	33.3% (inactive)
Nc1nc(=O)n([C@H]2CSC(CO)O2)cc1F (stereo partly specified)	38.7% (inactive)
C[C@H](NCc1ccc(OCc2cccc(F)c2)cc1)C(N)=O	218% (inactive)

SMILES	activity change, negative = inhibition
CC(C)(N)c1ccc(-c2nc3ccccc3nc2-c2ccccc2)cc1	235% (inactive)
CC(C)n1cnc2c(NCCc3ccc(O)cc3)nc(-c3csc4ccccc34)nc21	149% (inactive)
CC(C)(C)[C@H](NC(=O)c1ccc(N)c(Cl)c1)C(=O)N1CCC[C@@H]1C(=O)N[C@H](C#N)CC(=O)O	176% [at 3.88 µM] (inactive)
CC[C@]12C=CCN3CC[C@@]4(c5cc([C@@]6(C(=O)OC)C[C@H]7C[C@@H](C(C)(F)F)CN(Cc8c6[nH]c6ccccc86)C7)c(OC)cc5N(C)[C@H]4[C@@](O)(C(=O)OC)[C@H]1OC(C)=O)[C@@H]32	41.9% (inactive)
C=CC1=C(C(=O)O)N2C(=O)[C@@H](NC(=O)C(=NO)c3csc(N)n3)[C@H]2SC1	84.2% (inactive)
Nc1ncn([C@@H]2O[C@H](CO)[C@@H](O)[C@@H]2O)c(=O)n1	71.7% (inactive)
c1cc(CN2CCCNCCNCCCNCC2)ccc1CN1CCCNCCNCCCNCC1	203% (inactive)
COc1cc(OC)cc(-c2ccc3ncc4ccc(=O)n(-c5ccc(N6CCNCC6)c(C(F)(F)F)c5)c4c3c2)c1	149% (inactive)
COc1cc([C@@H]2c3cc4c(cc3[C@@H](O[C@@H]3O[C@@H]5CO[C@@H](c6cccs6)O[C@@H]5[C@H](O)[C@@H]3O)[C@H]3COC(=O)[C@H]23)OCO4)cc(OC)c1O	216% (inactive)
COC(=O)C=CC(=O)OC	140% (inactive)
CCC(C=C[C@@H]1OC(=O)C=C[C@H]1C)=C[C@H](C)CC=CC(C)=C[C@@H](C)C(=O)[C@@H](C)[C@H](O)[C@@H](C)CC(C)=CC(=O)O	41.2% [at 1.51 µM] (inactive)
COc1cc([C@@H]2c3cc4c(cc3[C@H](O)[C@H]3COC(=O)[C@@H]23)OCO4)cc(OC)c1OC	0% (inactive)
O=C(O)[C@H](CC(=O)N1C[C@@H]2CCCC[C@H]2C1)Cc1ccccc1	213% (inactive)
CON=C(C(=O)N[C@@H]1C(=O)N2C(C(=O)O)=C(CSC(=O)c3ccco3)CS[C@H]12)c1csc(N)n1	141% (inactive)
Cn1cc(-c2cnn3c(N)c(Br)c([C@H]4CCCNC4)nc23)cn1	-4.56% (inactive)
C[C@H]1C[C@H]2[C@@H]3CCC4=CC(=O)C=C[C@]4(C)[C@@H]3C(=O)C[C@]2(C)[C@@]1(O)C(=O)CO	40.5% (inactive)
CCC[C@H]1C[C@H](C(=O)N[C@@H]([C@@H]2O[C@@H](SC)[C@@H](O)[C@@H](O)[C@@H]2O)[C@H](C)Cl)N(C)C1	14.1% (inactive)
OCC(O)C(O)C(O)CO (stereo unspecified)	52.6% (inactive)
O=C(O)C(=O)Nc1cccc(C2=NN=N[N]2)c1	16.1% (inactive)
